Experimental data from PubChem BioAssay.

Experiment: NFkB reporter suppression in cystic fibrosis bronchial cells – cell-based, uHTS hits, panel, cytotoxicity readout, dose response (AID 624344)
Settings: CF bronchial epithelial cells, PAF-induced NFkB reporter inhibition, with PAF, run 1; at 79 µM (top of the series) unless noted

| Compound | inhibition [%] |
| --- | --- |
| CCOc1ccccc1NC(=S)Nc1ccc2cn[nH]c2c1 | 104 |
| Cc1ccc(-c2n[nH]c(=S)n2/N=C/c2ccncc2)cc1 | 111 |
| Cc1nc(N)c(C#N)c(-c2cccnc2)c1-c1ccccc1 | 93.9 |
| FC(F)(F)c1nnc2c(Sc3ccccc3)nc3ccccc3n12 | 92.8 |
| FC(F)Sc1ccc(NC(=S)NCC2CCCCC2)cc1 | 106 |
| Cc1ccc(S(=O)(=O)Nc2cccc3ncccc23)s1 | 107 |
| Cc1ccc(N(C)C(=O)c2cc(S(=O)(=O)N3CCCCC3)c[nH]2)cc1 | 93.5 |
| CS(=O)(=O)c1ccc2nc(NC(=O)Nc3cccc(Cl)c3)sc2c1 | 79.3 |
| COc1ccc(-n2c(C)cc3cc(OC(C)=O)ccc32)cc1 | 86.5 |
| Cc1ccc(-c2cc(C(=O)N/N=C/c3c(C)nn(-c4ccccc4)c3C)[nH]n2)cc1 | 62.7 |
| CCC(=O)Nc1nc(C)c(-c2csc(Nc3cccc(O)c3)n2)s1 | 95.9 |
| Cc1c(C(=O)OCC(C)C)[nH]c2c1C(=O)CC(c1ccco1)C2 (stereo not given) | 97.4 |
| Cc1ccc(Nc2nc3nonc3[nH]c2=O)cc1Cl | 118 |
| O=C(/C=C/c1cccs1)Nc1cccc(NC(=O)/C=C/c2cccs2)n1 | 97.2 |
| Cc1ccc(N=Cc2cc3c(cc2O)OC(N)=C(C#N)C3c2ccccc2)cc1 (stereo not given) | 79.8 |
| CCOc1cc2c(cc1O)C(=NOC)CC1C2CCC2(C)C(O)CCC12 (stereo not given) | 74 |
| Cc1ncc(CO)c2c1Oc1nc(-c3ccccc3F)nc(SCC(=O)N(C)c3ccccc3)c1C2 | 105 |
| Cc1ccc(NC(=O)c2nc[nH]c2C(=O)NCCCNC(=O)c2[nH]cnc2C(=O)Nc2ccc(C)cc2)cc1 | 108 |
| CC(=O)N1CC(=O)N=C1SCC(=O)Nc1nc(C)c(-c2ccccc2)s1 | 62.6 |
| Cc1cccc(NC(=O)c2nc[nH]c2C(=O)NCCCNC(=O)c2[nH]cnc2C(=O)Nc2cccc(C)c2)c1 | 97.6 |

| Compound | inhibition [%] |
| --- | --- |
| CC(C)[C@H](CO)Nc1nc(NCc2ccc(S(N)(=O)=O)cc2)c2ncn(C(C)C)c2n1 | 107 |
| CCCN(CC)c1ncnc2[nH]ncc12 | 106 |
| CCN(CC)CCN(C(=O)CCS(=O)(=O)c1ccccc1)c1nc2c(C)cc(C)cc2s1 | 106 |
| O=C(Oc1cc2oc(=O)cc(-c3ccccc3)c2cc1Cl)C1CCCCC1 | 113 |
| Cc1ccc2c(c1)C(=O)C(=O)N2Cc1ccc(C(F)(F)F)cc1 | 111 |
| NC1(C(=O)O)CSSC1 | 112 |
| COc1ccc(NC(=O)Cn2ncn3nc(-c4ccc(OC)cc4)cc3c2=O)cc1 | 102 |
| O=C(NCCN1CCN(c2ccccc2)CC1)c1cccc(Br)c1 | 113 |
| O=C(c1ccc(O)c(Br)c1)c1cc(Br)ccc1O | 105 |
| N=C1N(c2ccccc2)C(=S)C(=Nc2ccccc2)N1c1ccccc1 | 114 |
| C=Cc1ccc(CC2(C)C(=O)Nc3ccc(-c4cccnc4)cc32)cc1 (stereo not given) | 113 |
| COc1cc(CN(C)c2ccc(S(=O)(=O)N3CCCC3)cn2)ccc1OC(F)F | 82.4 |
| c1csc(CNc2ncnc3ccc(-c4ccoc4)cc23)c1 | 105 |
| COc1cc(NC(=O)c2cc3ccccc3cc2OC)ccc1NC(=O)c1cccs1 | 98.1 |
| Cc1cccc(NC(=O)c2cc(-c3ccc(C)s3)nc3ccccc23)n1 | 98.5 |
| CCCn1c(-c2nonc2N)nc2ccccc21 | 99.6 |
| C#CCN(C[C@@H]1[C@@H](OC(=O)NCc2ccco2)[C@@H](OC(=O)NCc2ccco2)Cn2c(=O)ccc(=O)n21)S(=O)(=O)c1ccc(C)cc1 | 98.7 |
| C=CCSc1nc2ccccc2n1C(=O)/C=C/c1ccc(OC)c(OC)c1 | 115 |
| CCN1CCN(Cc2ccc(NC(=O)c3ccc(C)c(NC(=O)c4csc(-c5ccncc5)n4)c3)cc2C(F)(F)F)CC1 | 107 |
| Cc1cc(C)c2nc(C(F)(F)F)c(C#N)c(N)c2c1 | 97.7 |
